Mtb MenB inh = blocks the Mycobacterium tuberculosis MenB enzyme; P9WNP5; inhibition, % (concentration not given with the values); 100,000 tested, 0.43% active; MenB enzyme assay, absorbance read-out; in the data active = inhibition above about 21%, passing the limit was not always enough
MbtI inh = MbtI salicylate synthase inhibition; purified MbtI enzyme, fluorescence intensity read-out; AID 493033; 100,000 tested, 0.89% active; inhibition, % (concentration not given with the values); in the data active = inhibition mostly above about 56%, no sharp cut-off; inactive = mostly below about 77%
AID504770 = growth inhibitors of E. coli YBA685 in a screen for V. cholerae RctB (chromosome II replication) inhibitors; AID 504770; z-score (concentration not given with the values); 130,000 tested, 0.27% active; E. coli YBA685 rctB-dependent plasmid, OD600 growth, 3 h; hits give low values; in the data active = z-score below about -2, passing the limit was not always enough
Polio RdRp inh = poliovirus RNA polymerase inhibition | AID 588519 | % elongation, % (compound at 16.7 µg/mL) | 150,000 tested, 0.66% active | poliovirus polymerase elongation, fluorescence polarization; hits give low values; in the data active = % elongation below about 90%
Target sequence (P03300 1749-2209 limits assumed): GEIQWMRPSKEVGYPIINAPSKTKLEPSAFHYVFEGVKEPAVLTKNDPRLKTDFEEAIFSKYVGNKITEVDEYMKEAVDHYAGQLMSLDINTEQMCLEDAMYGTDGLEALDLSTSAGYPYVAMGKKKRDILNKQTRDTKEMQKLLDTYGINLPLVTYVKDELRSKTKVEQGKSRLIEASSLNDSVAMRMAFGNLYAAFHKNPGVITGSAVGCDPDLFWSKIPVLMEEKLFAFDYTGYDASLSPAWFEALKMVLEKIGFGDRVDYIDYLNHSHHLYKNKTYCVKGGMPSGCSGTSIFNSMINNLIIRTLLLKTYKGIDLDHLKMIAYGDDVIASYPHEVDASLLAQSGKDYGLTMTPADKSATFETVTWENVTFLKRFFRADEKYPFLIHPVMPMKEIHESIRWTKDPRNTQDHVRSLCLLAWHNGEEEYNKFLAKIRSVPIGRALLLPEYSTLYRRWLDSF
An asterisk follows results filed as active; x = not tested or not shown. Only some compounds are listed: those with a hit (about 1.5% of all), similar ones and a draw of the others.

SMILES	Mtb MenB inh	MbtI inh	AID504770	Polio RdRp inh
CCC(=O)C1=C(c2ccc(F)cc2)N(C(=O)CC)n2cnnc2S1	x	x	x	86*
N#Cc1c(N)c(C#N)c(-c2ccccc2)c2c1CCCC2	-7	x	1.4	108
O=C1C=C(Nc2ccccc2)C(=O)c2ccccc21	-16	7	1.4	99
Cc1nc(C(F)(F)F)ccc1C(=O)NCC(O)c1ccccc1 (configuration not stated)	-2	-15	-0.45	88*
Cn1cnc2c(=O)oc3ccc(S(=O)(=O)N4CCN(c5ccccc5)CC4)cc3c21	x	x	x	105
c1nncn1/N=C1/CCCc2nonc21	-44	84*	-1.2	98
COc1ccc(C(=O)Nc2nc3c(s2)Cc2cc(OC)ccc2-3)cc1	x	x	x	67*
Cc1nn(-c2ccccc2)c(C)c1SCC(=O)O	4	-5	-3.2	102
COc1ccc(-c2cc(-c3ccccc3)c(C#N)c(SCC(O)CS(=O)(=O)Cc3ccc(Cl)cc3)n2)cc1 (configuration not stated)	x	x	x	105
C/C(=N\NC(=S)Nc1ccccc1C)c1ccc(O)cc1	-59	93	0.45	75*
O=C(NC1CCCCC1)N1CCn2cccc2C1Cc1ccccc1 (configuration not stated)	7	21	0.65	99
CSC1=C(C#N)C(=O)NC(c2ccc(Cl)cc2)S1 (configuration not stated)	-1	2	-0.1	88*
CCOc1ccc(S(=O)(=O)N=C2C=CC(=O)C=C2)cc1	19	93*	-0.9	99
NS(=O)(=O)c1ccc(-n2cccc2C=C2C(=O)NC(=S)NC2=O)cc1	-6	97*	-0.5	100
COc1ccc(N2CCN(C(=O)CCC(=O)NNc3nc4ccccc4c4nc(C)nn34)CC2)cc1	x	x	x	87*
O=C(c1ccccc1)N1CCC(n2cccc2)CC1	x	x	-0.15	x
O=C(Cn1cc(C(F)(F)F)ccc1=O)c1ccc[nH]1	11	23	1.1	103
O=C1CSC(=Nc2cccc3ccccc23)N1	-17	-13	-0.9	102
CC(C)(C)c1cc2nc(C(F)(F)F)cc(SCCO)n2n1	x	x	-1	x
CC1CCCCN1S(=O)(=O)c1ccc(C(=O)Nc2nc3ccc4ccccc4c3s2)cc1 (configuration not stated)	-15	-4	-1.4	104
CCOC(=O)c1ccc(-n2c(N)c(C(=O)N3CCCC3)sc2=S)cc1	-25	93*	-1.1	99
COc1ccccc1-c1cc(C(=O)Nc2sc3c(c2C#N)CCCC3)no1	x	x	x	82*
Cc1cc(C)c(C#N)c(SCC(=O)OC(C)C)n1	-24	-28	-0.65	99
O=C1NC(=O)/C(=C\c2ccccc2C(F)(F)F)S1	-20	100*	-0.4	103
COCCNC(=S)N1c2ccccc2CC1C (configuration not stated)	-33	64*	-1.2	84*
SMILES	Mtb MenB inh	MbtI inh	AID504770	Polio RdRp inh
O=C1c2ccccc2SCC1(CO)CO	x	x	0.25	x
COc1ccc(-c2cc3nccc(-c4cc(Cl)c(C)cc4O)n3n2)cc1	x	x	x	86*
CCN(CC)Cc1cc(Nc2ccnc3cc(Cl)ccc23)ccc1O	-6	24	x	101
O=C1CCCC(O)=C1N=Nc1ccccc1C(=O)O	-463	18	0.6	97
COc1cc(CN(C)Cc2cc3c(cc2O)CCC3)ccc1OC(F)F	-14	-2	-0.05	102
COc1ccc(NC(=O)CSc2nnc(N)s2)cc1	x	x	x	108
c1ccc(-c2nnc(-c3cccnc3)nc2-c2ccccc2)cc1	0	-46	-0.3	98
NC1=NN=C(c2ccccc2)CS1	-57	65*	-0.6	97
CCN1CCCc2cc(O)ccc21	x	98*	0.15	x
N=C1C(c2nc3ccccc3s2)=C(O)CN1N1C(=O)c2ccccc2C1=O	0	54	-0.05	89*
CS(C)(=O)=NC(=O)c1cnn2c(C(F)(F)F)cc(C(F)(F)F)nc12	x	x	-0.25	x
C=C(C)Cn1c(COc2ccc(Cl)cc2)nnc1SCC(=O)O	x	x	-0.25	x
N#CCCn1cc(C(=O)CSc2n[nH]c(-c3ccc(Cl)cc3)n2)c2ccccc21	1	4	0.1	108
Cc1cc(Cl)cc(C)c1OCC1COS(=O)O1 (configuration not stated)	-6	-4	0.15	82*
O=C(/C=C/S(=O)(=O)c1ccc(Cl)cc1)c1ccc(F)cc1	9	98*	-1.9	98
COc1ccccc1CNC(=O)c1cnc(SC)nc1C	x	x	x	115
CN=Cc1cc(-c2ccccc2)n(C)c1S	-144	98*	1.4	101
CC(C)N1CSC(=S)N(C(C)C)C1	-5	-8	-4*	64*
O=c1c(Cl)c(Cl)cnn1-c1ccc(C(F)(F)F)cn1	-31	20	1.9	88*
CC(C)(C)OC(=O)N/N=C\c1ccco1	13	13	0.25	101
Cc1nnc(-c2ccccn2)[nH]c1=O	-2	0	-0.6	104
O=C(NCCCSc1ccccc1)Nc1ccccc1	-9	-10	0.05	110
O=C1CC(Sc2ccccn2)C(=O)N1c1ccccc1 (configuration not stated)	x	x	0.25	x
Clc1ccccc1CSc1nnc2n1CCCN2	x	x	-1.4	x
O=C1CC(=O)c2ccc3c4c(ccc1c24)C(=O)CC3=O	-252	93*	-0.1	90
SMILES	Mtb MenB inh	MbtI inh	AID504770	Polio RdRp inh
Cn1nc(C(=O)N2CCCCC2)c2c1-c1ccccc1SC2	0	87*	-1.1	101
CC(=O)Oc1ccc(-c2ccc(C(=O)O)cc2)cc1Cl	x	85*	-0.5	100
CCOc1ccc(-c2cnc(N)s2)cc1	-1	x	-0.7	62*
Clc1ss/c(=N\c2ccccn2)c1Cl	-19	x	0.3	87*
O=C1C=CC(=O)N1Cc1cccs1	x	x	-4.2*	x
COc1cccc(CN2CCN(C(=O)Nc3cccc(OC)c3)CC2)c1	12	-6	-0.2	103
CCOC(=O)c1c(NC(=O)C(C)Oc2ccc(Cl)c(C)c2)sc2c1CCCC2 (configuration not stated)	x	x	x	104
CCc1c(C)sc(NC(=O)CCCC(=O)O)c1C(N)=O	-2	x	-0.55	81*
CC(C)CCN1COc2ccc3c4c(oc3c2C1)C(=O)c1ccccc1C4=O	-1	3	-0.3	92
CC(=O)N(C)c1ccc(NC(=O)/C=C/c2ccco2)cc1	x	x	-0.05	x
O=C(CSc1nnc(Cc2ccccc2)o1)N(c1ccccc1)c1ccccc1	33	75*	0.05	98
